Autofluor counter – compound fluorescence in toxin protease inhibitor counterscreen; 360,000 tested, 3.1% active; compound autofluorescence counterscreen, microsphere flow cytometry; stronger effect = higher value; fluorescence intensity (no concentration beside the values); in the data active = fluorescence intensity above about 16000; inconclusive = no clear call, values can overlap the other calls
BoNT A protease – inhibitors of Botulinum neurotoxin A light chain protease. inhibition, % at 10 µM. multiplex microsphere protease substrate cleavage, flow cytometry. 360,000 tested, 0.17% active; note: plate controls were buffer without enzyme for full effect and enzyme alone for no effect
BoNT-F LC inh – BoNT F light chain protease inhibition; 360,000 tested, 0.22% active; inhibition, % at 10 µM; Multiplex microsphere protease cleavage assay, flow cytometry; in the data active = inhibition above about 35%, passing the limit was not always enough; inconclusive = no clear call, values can overlap the other calls; note: plate controls were buffer without enzyme for full effect and enzyme alone for no effect
Anthrax LF prot – anthrax lethal factor protease inhibition | P15917 | multiplex microsphere protease cleavage assay, LF | 360,000 tested, 0.12% active | inhibition, % at 10 µM; note: plate controls were buffer without enzyme for full effect and enzyme alone for no effect
Target sequence (P15917 whole entry, looked up): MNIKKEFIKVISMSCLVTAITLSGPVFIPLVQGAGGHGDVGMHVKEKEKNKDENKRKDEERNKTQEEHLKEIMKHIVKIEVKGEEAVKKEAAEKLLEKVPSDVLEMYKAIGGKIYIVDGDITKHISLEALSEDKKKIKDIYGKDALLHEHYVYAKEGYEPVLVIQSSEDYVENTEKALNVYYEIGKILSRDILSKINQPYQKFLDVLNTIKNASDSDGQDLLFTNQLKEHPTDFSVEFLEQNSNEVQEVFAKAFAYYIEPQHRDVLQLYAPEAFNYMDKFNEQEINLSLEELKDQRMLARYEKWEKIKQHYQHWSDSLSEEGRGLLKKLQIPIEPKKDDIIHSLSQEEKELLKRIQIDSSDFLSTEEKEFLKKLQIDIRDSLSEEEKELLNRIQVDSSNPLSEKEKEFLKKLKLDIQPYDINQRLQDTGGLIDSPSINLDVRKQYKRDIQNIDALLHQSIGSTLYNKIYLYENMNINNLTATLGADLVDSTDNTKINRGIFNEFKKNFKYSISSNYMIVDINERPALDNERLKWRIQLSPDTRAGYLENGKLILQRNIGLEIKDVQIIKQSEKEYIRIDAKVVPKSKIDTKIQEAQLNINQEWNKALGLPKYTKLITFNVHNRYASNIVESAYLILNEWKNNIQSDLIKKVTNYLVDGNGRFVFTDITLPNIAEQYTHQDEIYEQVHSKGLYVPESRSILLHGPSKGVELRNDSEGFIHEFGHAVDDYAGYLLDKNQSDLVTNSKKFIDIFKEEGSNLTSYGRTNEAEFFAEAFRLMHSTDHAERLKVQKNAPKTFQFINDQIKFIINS
* marks the source's active call; other numbers are inactive results; ? = inconclusive. A selection: hits, their analogues and other compounds. The true share with any hit is near 3.5%. Cut-off read from the data, not from the text of the source, unless noted: active = inhibition above about 30%; inconclusive = no clear call, values can overlap the other calls; inactive = below that.

SMILES	Autofluor counter	BoNT A protease	BoNT-F LC inh	Anthrax LF prot
Nc1ncc(Br)cc1S(=O)(=O)NCCc1ccccc1	5074	0	4	0
O=C(Cn1nc(-c2cccc(Cl)c2)ccc1=O)Nc1cccnc1	23773*	?	-2	-8
O=C(NCc1cc(Cl)cc(Cl)c1)c1csc([C@@H]2O[C@H](CO)[C@H](O)[C@H](O)[C@H]2O)n1	3677	0	4	2
COC(=O)c1ccc(CNC(=O)CNC(=O)c2sc3ccccc3c2Cl)cc1	4265	4	10	-1
COc1ccccc1CCNC(=O)C1CC(=O)N(c2ccccc2F)C1 (stereo not drawn)	4267	-1	5	-4
C[C@@H]1CCCCO[C@@H](CN(C)S(=O)(=O)c2ccccc2)[C@@H](C)CN([C@H](C)CO)C(=O)c2cc(N(C)C)ccc2O1	3529	0	-2	-6
O=C(NNC(=O)c1ccc(SCC2CCCO2)c([N+](=O)[O-])c1)c1ccc(Cl)c([N+](=O)[O-])c1 (stereo not drawn)	21281*	6	5	-1
CCOc1ccccc1-c1nc(-c2cc3ccc(C)cc3[nH]c2=O)no1	16326*	2	5	0
CCC(C)C(NC(=O)c1ccccc1)C(=O)N1CCN(C(=O)c2ccccc2)CC1 (stereo not drawn)	3864	0	-2	0
CCOC(=O)C1=C(C)NC(C)=C(C(=O)OCC)C1C(=O)OCC(=O)Nc1ccc(NC(C)=O)cc1	3819	0	0	-1
O=C(Cn1nc(-c2ccccc2)ccc1=O)NCCN1CCN(Cc2ccccc2)CC1	6531	-1	-4	-9
COc1ccc(-n2c(=O)c3ccccc3n(CC(=O)NC3CCCC3)c2=O)c(OC)c1	21567*	4	3	-1
O=C(NC1CCCCC1)N(Cc1cc2cc3c(cc2[nH]c1=O)OCCO3)CC1CCCO1 (stereo not drawn)	18971*	?	2	-8
COC(=O)n1c(=O)oc2ccc(S(=O)(=O)N3CCCCC3)cc21	4974	0	2	-7
CCCCn1c(N)c(N(CCOC)C(=O)c2cc(S(=O)(=O)N3CCOCC3)ccc2Cl)c(=O)[nH]c1=O	3929	0	-6	4
CCS(=O)(=O)N1CCN(C2Cc3ccccc3C2)CC1	22089*	?	0	-1
CC1CCCCN1C(=O)CCS(=O)(=O)c1cccc2nonc12 (stereo not drawn)	3289	0	-1	-2
CCOC(=O)C1=C(C)NC(=O)C(C(N)=O)C12CCCC2 (stereo not drawn)	23702*	?	-4	-3
CCOc1cc(C#N)c(NC(=O)CSc2nnnn2-c2ccc(OC)cc2)cc1OCC	22206*	-9	-11	-3
O=C(Cn1ccc2ccccc2c1=O)NCCC(=O)Nc1cccc(Cl)c1	3979	-1	5	1
Cc1cc(=O)[nH]c2cc(O)ccc12	7790	1	3	4
O=C(NCCN1CCN(c2ccccc2)CC1)c1cccc(Br)c1	23925*	0	0	-1
CCn1c(SCC(=O)N/N=C/c2ccc(C)o2)nnc1-c1ccccc1	22380*	?	0	-2
CC(=O)c1cccc(NC(=O)NC(C)C2CCCO2)c1 (stereo not drawn)	4351	-1	9	-3
COCCOC(=O)c1c(C)n(C)c2ccc(OC(=O)c3ccccc3OC)cc12	3775	-2	6	3
SMILES	Autofluor counter	BoNT A protease	BoNT-F LC inh	Anthrax LF prot
Cc1c(C(=O)NC2=NCCS2)oc2ccccc12	21128*	-1	-12	-1
Cc1nc2sc(C(=O)O)c(N)c2c2c1COC(C)(C)C2	3947	3	-18	0
O=C(NCCc1ccccc1)c1ccc(Cl)cc1[N+](=O)[O-]	3928	0	-16	-13
COc1ccc(OC)c(S(=O)(=O)Nc2ccc(Oc3ccccc3)cc2)c1	21725*	2	-1	-11
Cc1cccc(OC(C)c2ccnc3nc(/N=C/N(C)C)nn23)c1 (stereo not drawn)	21315*	-3	-4	0
Cc1ccc(F)c(CNC(=O)C2CCC(=O)N(CCCN3CCCC3=O)C2)c1F (stereo not drawn)	5642	-1	-3	1
COC(=O)c1ccccc1NC(=O)COC(=O)c1ccco1	9984	0	-14	2
CN1CCC(OC(=O)c2ccc(Br)cc2)CC1	21548*	3	5	-1
Cc1ccn(-c2n[nH]c(C)c2[N+](=O)[O-])n1	4932	-2	-5	3
COc1cccc(NC(=O)Nc2cc(C(=O)O)ccc2N2CC3CC(C2)c2cccc(=O)n2C3)c1 (stereo not drawn)	5508	1	14	-2
C#CCNc1cc(C)nc2ncnn12	24731*	?	-5	0
COc1ccc(NC(=O)C2CCCN(c3nn4c(=O)cc(C)nc4s3)C2)c(OC)c1 (stereo not drawn)	5464	2	0	3
O=[N+]([O-])c1cc(F)c(N2CCCCC2)cc1N1CCOCC1	9474	0	-5	-4
